Measured values: the supplement of paper PMC7411054

Experiments:
Assay in all cases: phenotypically active (imaging signature differs from DMSO and reproducible) at any of 0.3-9 uM (binary (1 = active, 0 = inactive)); higher = active
Conditions in all cases: treatment time: 24 h
[1] = tested on: A549-ACTB-RAB5A
Outline: (§1)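 Live-cell features were measured per well and normalised to solvent control wells after fifteen gene-edited A549, HepG2 and WPMY1 reporter lines had been treated for 24 h at 0.3, 1, 3 or 9 µM in four wells each. A condition was deviating when ≥3 of 4 wells sat beyond the 95th percentile of control Euclidean distances. It was reproducible when the median replicate Pearson correlation exceeded the 95th percentile of non-replicates. Phenotypic activity demanded both.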

[2] = tested on: A549-CANX-COX4
Outline: as §1

[3] = tested on: A549-GM130-SQSTM1
Outline: as §1

[4] = tested on: A549-TP53BP1-CLTA
Outline: as §1

[5] = tested on: A549-TUBA1B-RELA
Outline: as §1

[6] = tested on: HepG2-ACTB-RAB5A
Outline: as §1

[7] = tested on: HepG2-CANX-COX4
Outline: as §1

[8] = tested on: HepG2-GM130-SQSTM1
Outline: as §1

[9] = tested on: HepG2-TP53BP1-CLTA
Outline: as §1

[10] = tested on: HepG2-TUBA1B-RELA
Outline: as §1

[11] = tested on: WPMY1-ACTB-RAB5A
Outline: as §1

[12] = tested on: WPMY1-CANX-COX4
Outline: as §1

[13] = tested on: WPMY1-GM130-SQSTM1
Outline: as §1

[14] = tested on: WPMY1-TP53BP1-CLTA
Outline: as §1

[15] = tested on: WPMY1-TUBA1B-RELA
Outline: as §1

Measured: phenotypically active

O=C(CCc1ccc(O)cc1)c1c(O)cc(O)cc1O[C@@H]1O[C@H](CO)[C@@H](O)[C@H](O)[C@H]1O [Phloridzin]
inactive: [1] 0 | [2] 0 | [3] 0 | [4] 0 | [5] 0 | [6] 0 | [7] 0 | [8] 0 | [9] 0 | [10] 0 | [11] 0 | [12] 0 | [13] 0 | [14] 0 | [15] 0

Brc1c(NC2=NCCN2)ccc2nccnc12 [brimonidine]
inactive: [1] 0 | [2] 0 | [3] 0 | [4] 0 | [5] 0 | [6] 0 | [7] 0 | [8] 0 | [9] 0 | [10] 0 | [11] 0 | [12] 0 | [13] 0 | [14] 0 | [15] 0

C[N+](C)(CCCCCC[N+](C)(C)CCCN1C(=O)c2ccccc2C1=O)CCCN1C(=O)c2ccccc2C1=O [W-84 dibromide]
inactive: [1] 0 | [2] 0 | [3] 0 | [4] 0 | [5] 0 | [6] 0 | [7] 0 | [8] 0 | [9] 0 | [10] 0 | [11] 0 | [12] 0 | [13] 0 | [14] 0 | [15] 0

COC(=O)C1=C(C)NC(C)=C(C(=O)OC(C)C)C1c1cccc2nonc12 (stereo not given) [isradipine]
inactive: [1] 0 | [2] 0 | [3] 0 | [4] 0 | [5] 0 | [6] 0 | [7] 0 | [8] 0 | [9] 0 | [10] 0 | [11] 0 | [12] 0 | [13] 0 | [14] 0 | [15] 0

COc1ccc2c3c1O[C@H]1C[C@@H](O)C=C[C@@]31CCN(C)C2 [galantamine]
inactive: [1] 0 | [2] 0 | [3] 0 | [4] 0 | [5] 0 | [6] 0 | [7] 0 | [8] 0 | [9] 0 | [10] 0 | [11] 0 | [12] 0 | [13] 0 | [14] 0 | [15] 0
